M18AAP inhibitor: PfM18AAP inhibitors, malaria aminopeptidase, primary screen, biochemical, QFRET, recombinant enzyme; 290,000 compounds, 1.2% hits; M18 aspartyl aminopeptidase (Plasmodium falciparum 3D7); inhibition, % at 7.35 µM; AID 1822, 2009; H-Glu-NHMec fluorogenic cleavage;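 active = inhibition above the campaign mean inhibition over all tested compounds plus 3 SD, cut at about 28% in these data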
SMARCA2 act: SMARCA2 (BRM) function activators, primary screen, cell-based, luminescence, high throughput. 370,000 compounds, 1% hits. MG213 cells, MMTV-luciferase reporter, dexamethasone, overnight. activation, % at 9.1 µM; in the data active = activation above about 7.8%
MIN6 prolif: inducers of MIN6 beta-cell proliferation, primary screen, ATP luminescence, uHTS; 330,000 compounds, 0.29% hits; AID 2380, 2010; MIN6 cells proliferation, ATPlite luminescence, 48 h; cells starved in 0.2% serum; 100% = growth in 10% serum; proliferation, % at 10 µM;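 active = compounds whose signal lies at least 3.5 SD above the mean of all wells on their plate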
Exocytosis inh: LAMP-1 surface exposure blockers, TALL-104 cells – cell-based, flow cytometry, MLPCN library, primary screen; TALL-104 LAMP-1 surface exposure; cells stimulated with thapsigargin and PMA; inhibition, % at 10 µM; 360,000 compounds, 0.66% hits;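 active = inhibition above about 55%, limit read from the data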
JMJD2C inh: inhibitors of GASC-1 histone demethylase, primary screen, biochemical, fluorescence, DELFIA europium; GST-JMJD2C(1-420) H3K9me3 demethylation; inhibition, % at 2.35 µM; 330,000 compounds, 0.069% hits;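 active = more than half of a compound's replicate wells show inhibition beyond 50%, single wells judged on their own value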;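 note: signal counts dimethyl H3K9 product captured on neutravidin plate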
ALR inh: inhibitors of human ALR sulfhydryl oxidase, primary screen, biochemical, H2O2 detection, HRP-luminol luminescence, single point | purified ALR, DTT oxidation | 290,000 compounds, 3.8% hits | FAD-linked sulfhydryl oxidase ALR (Homo sapiens), P55789 | inhibition, % (concentration not given with the values);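 active = mean replicate inhibition above about 79%, with every replicate also reaching it, limit read from the data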
Target sequence (P55789 whole entry, looked up): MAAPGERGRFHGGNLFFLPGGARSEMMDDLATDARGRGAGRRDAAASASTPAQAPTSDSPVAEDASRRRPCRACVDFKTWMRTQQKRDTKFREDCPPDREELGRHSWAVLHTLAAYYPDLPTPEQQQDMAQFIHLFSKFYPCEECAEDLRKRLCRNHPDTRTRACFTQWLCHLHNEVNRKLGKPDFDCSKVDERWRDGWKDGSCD
Of the large screens only hits and unclear results are named; the others gave an inactive call. Most compounds without a hit are left out; they make up all but 5.4% or so of the library.

Cc1cc(-c2n[nH]c(=S)n2/N=C/c2ccc(Cl)c([N+](=O)[O-])c2)n[nH]1	ALR inh 97
COC(=O)[C@]12C[C@H](CC(=O)NCC3CCCCC3)C(=O)N(CCC3=CCCCC3)C1=C[C@H](C(C)C)O[C@@H]2C1CC1	none (no result: M18AAP inhibitor, MIN6 prolif, Exocytosis inh, JMJD2C inh, ALR inh)
Cc1n[nH]c(C)c1S(=O)(=O)NCCc1ccccc1F	none (no result: M18AAP inhibitor, MIN6 prolif, Exocytosis inh, JMJD2C inh, ALR inh)
Cc1[nH][nH]c(=O)c1C(c1ccc(O)c([N+](=O)[O-])c1)c1c(C)[nH][nH]c1=O	M18AAP inhibitor 31
Oc1cc(Nc2cccnc2)cc2cccnc12	ALR inh 90 (no result: M18AAP inhibitor, JMJD2C inh)
COC(=O)Cc1ccc(NC(=S)NNC(=O)c2ccccc2Br)cc1	none
Cc1ccc(NC(=O)CSc2nc(N)cc(=O)[nH]2)cc1S(=O)(=O)N1CCCCCC1	ALR inh 98.5 (no result: M18AAP inhibitor)
CCCCOCCCNC(=O)C[C@H]1C[C@@]2(C(=O)OC)C(=C[C@H](C(C)(C)C)O[C@@H]2C)N(Cc2ccc3c(c2)OCO3)C1=O	none (no result: M18AAP inhibitor, MIN6 prolif, Exocytosis inh, JMJD2C inh, ALR inh)
Cn1c(Cc2ccccc2)nnc1SCC(=O)c1ccc(Br)s1	ALR inh 83.4
CCNC(=S)N1CCN(Cc2ccccc2)CC1	none
O=C(NN=C1CCCC1)c1cccs1	none
CC(=O)Nc1ccc(/C=N/NC(=O)CCN2CCN(c3ccccc3)CC2)cc1	none
O=C(NNc1nc2ccccc2s1)Nc1ccccc1	M18AAP inhibitor 29.0
O=C(CSc1nnc(-c2ccccn2)n1-c1ccccc1)c1ccc(Cl)c(Cl)c1	none (no result: M18AAP inhibitor, MIN6 prolif, Exocytosis inh, JMJD2C inh, ALR inh)
Nc1nc(COc2ccccc2)cs1	SMARCA2 act 7.9
O=C(c1ccc2ccccc2c1)N1CCN(c2ccc(O)cc2)CC1	none (no result: ALR inh)
Cc1cc2c(c(=O)o1)C(CCC1CCCCC1)C(C#N)=C(N)O2 (configuration not stated)	ALR inh 97
Cc1ccc(NC(=O)[C@H](NC(=O)[C@@H]2Cc3ccccc3CN2)c2ccccc2)cc1	none
COc1cccc(-c2nc(CS(=O)(=O)CC(=O)Nc3ccccc3Cl)c(C)o2)c1	ALR inh 87
COc1ccc(NCc2cc(=O)[nH]c3ccccc23)cc1	ALR inh 99
Cc1onc(-c2ccccc2Cl)c1C(=O)Nc1ccccc1C(N)=O	none
COCCn1c(SCC(=O)c2ccc(Cl)cc2)nnc1C(C)C	ALR inh 91
Cc1ccc2nc(NC(=O)c3ccc(Br)o3)sc2c1	none
Cc1cccn2cc(-c3ccc(F)cc3)nc12	ALR inh 96.2
CC(NC(=O)/C(C#N)=C/c1ccc([N+](=O)[O-])o1)c1ccccc1 (configuration not stated)	Exocytosis inh 67 (no result: ALR inh)
Cc1ccc(C(=O)NCC(=O)N2CCN(c3ccccc3O)CC2)s1	none (no result: M18AAP inhibitor, MIN6 prolif, JMJD2C inh, ALR inh)
COCCNC(=O)Nc1ccc2c(c1)N(C)C(=O)c1ccccc1S2	ALR inh 96
COc1ccc(NC(=O)Nc2ccccc2C(=O)N2CCCC2)cc1OC	none (no result: M18AAP inhibitor, MIN6 prolif, Exocytosis inh, JMJD2C inh, ALR inh)
O=C(c1c[nH]c2ccccc2c1=O)N1CCCCCC1	none
O=C(O)c1[nH]c2ccccc2c1NS(=O)(=O)Cc1ccccc1	ALR inh 99
COc1ccc(CN=Cc2c(O)[nH]c3ccccc23)cc1	ALR inh 99
Cc1nc(SCC(=O)c2ccc(Cl)cc2)c([N+](=O)[O-])[nH]1	ALR inh 99
CCCC(C)C(=O)NC1CCCCN(C)C1=O (configuration not stated)	none (no result: M18AAP inhibitor, MIN6 prolif, Exocytosis inh, JMJD2C inh, ALR inh)
CC(=O)c1ccc(S(=O)(=O)Nc2cccc(S(=O)(=O)NC3=NCCC3)c2)cc1	ALR inh 100
Cc1ccc(-c2nc(SCC(=O)N(C)C3CCS(=O)(=O)C3)[nH]c2-c2ccc(C)cc2)cc1 (configuration not stated)	ALR inh 98
COC(=O)[C@]12CCCCC=C1N(Cc1ccc(OC)cc1)C(=O)[C@@H]2CC(=O)NCc1ccccc1	none (no result: M18AAP inhibitor, MIN6 prolif, Exocytosis inh, JMJD2C inh, ALR inh)
COc1ccc(S[C@]2(C(=O)N3CCN(c4ncccn4)CC3)CC(=O)N(C(=O)/C=C/c3ccccc3)[C@@H]2c2ccc(OC)cc2)cc1	none (no result: M18AAP inhibitor, MIN6 prolif, Exocytosis inh, JMJD2C inh, ALR inh)
N[C@@H](Cc1ccccc1)c1nnc(SCc2ccccc2Cl)o1	ALR inh 98
CCCn1nnnc1NCc1ccc(F)cc1	none
Cc1cc(C)cc(NC(=O)CSc2nc3nc(C)cc(C)c3c(=O)[nH]2)c1	ALR inh 99 (no result: M18AAP inhibitor)

Source: PubChem BioAssay (several laboratories)
